# Reference: the supplement of paper PMC4962491
# Structures can show the parent of a compound that is named as a salt. ± gives the standard deviation of the averaged measurements. Whole data set: some 1,600 compounds, median “mitochondrial oxygen consumption rate normalised to cell number, Z score over the library” near 0.065, cut for the lowest 2% near -2.2. The sample holds the lowest values, similar compounds and a random draw of the others, so the mix is not that of the screen.
# System: FaDu
# Assay: mitochondrial oxygen consumption rate normalised to cell number, Z score over the library; higher = higher oxygen consumption (negative = OCR reduction)
# Conditions: treatment time 24 h; assay medium: 5 mM galactose, 5 mM pyruvate, 4 mM glutamine; 10 µM
# Method: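 Primary screen: FaDu cells were incubated 24 h with Pharmakon 1600 / TDI oncology set compounds at 2 or 10 uM. Mitochondrial-specific OCR (basal minus 2 uM antimycin A) was measured on a Seahorse XF96 in assay medium with 5 mM galactose, 5 mM pyruvate and 4 mM glutamine, then corrected for Hoechst cell number and expressed as a Z score […]. Compounds that cut cell number by >66% were excluded. Two repeats.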
row,Structure (SMILES),mitochondrial oxygen consumption rate normalised
1,CCCCCC(C)N (stereo unspecified),-0.846 ± 0.93
2,CC#CCn1c(N2CCC[C@@H](N)C2)nc2c1c(=O)n(Cc1nc(C)c3ccccc3n1)c(=O)n2C,0.0591 ± 0.1
3,CCCCC(=O)O[C@H]1CC[C@H]2[C@@H]3CCc4cc(O)ccc4[C@H]3CC[C@]12C,-0.519 ± 0.44
4,CCCCC(CC)COC(=O)CC(C(=O)OCC(CC)CCCC)S(=O)(=O)O (stereo unspecified),0.149 ± 0.34
5,CCCCC(CC)CN=C(N)N=C(N)NCCCCCCNC(N)=NC(N)=NCC(CC)CCCC (stereo unspecified),-4.17 ± 0.22
6,CC(=O)Nc1ccc(OC(=O)c2ccccc2O)cc1,-0.337 ± 0.25
7,CC(CCc1ccc(O)cc1)NCC(O)c1ccc(O)cc1 (stereo unspecified),0.0984 ± 0.26
8,CNNCc1ccc(C(=O)NC(C)C)cc1,0.342 ± 0.2
9,CNNCc1ccc(C(=O)NC(C)C)cc1 [Procarbazine HCl],0.127 ± 0.26
10,C[C@H]1C[C@H]2[C@@H]3CCC4=CC(=O)C=C[C@]4(C)[C@@]3(F)[C@@H](O)C[C@]2(C)[C@@]1(O)C(=O)COP(=O)(O)O,-0.398 ± 0.27
11,CS(=O)(=O)OCCCCOS(C)(=O)=O,0.716 ± 1.1
12,CS(=O)(=O)OCCCCOS(C)(=O)=O [Busulfan],0.391 ± 1.2
13,NC(=O)c1ccc([N+](=O)[O-])cc1Cl,0.965 ± 0.77
14,O=C(Nc1ccc([N+](=O)[O-])cc1Cl)c1cc(Cl)ccc1O,-5.97 ± 0.27
15,O=C(O)COCCN1CCN([C@H](c2ccccc2)c2ccc(Cl)cc2)CC1,-0.965 ± 0.4
16,COc1ccc2nc3cc(Cl)ccc3c(Nc3cc(CN4CCCC4)c(O)c(CN4CCCC4)c3)c2n1,-0.0207 ± 0.29

row,Structure (SMILES),mitochondrial oxygen consumption rate normalised
1,COc1cc2c(N3CCN(C(=O)Nc4ccc(OC(C)C)cc4)CC3)ncnc2cc1OCCCN1CCCCC1,0.241 ± 0.61
2,COc1ccc(OC)c(C(O)CNC(=O)CN)c1 (stereo unspecified),0.934 ± 0.11
3,C[n+]1ccccc1/C=N/O,0.788 ± 0.1
4,Cc1ncc(C[n+]2csc(CCO)c2C)c(N)n1,1.53 ± 0.67
5,CC1(O)CCC(C(C)(C)O)CC1 (stereo unspecified),0.228 ± 0.62
6,CO[C@@]12[C@H](COC(N)=O)C3=C(C(=O)C(C)=C(N)C3=O)N1C[C@@H]1N[C@@H]12,-2.77 ± 0.14
7,O=C(O)CCC(=O)OC[C@@H](NC(=O)C(Cl)Cl)[C@H](O)c1ccc([N+](=O)[O-])cc1,-1.19 ± 0.7
8,CC1CC(OC(=O)C(O)c2ccccc2)CC(C)(C)C1 (stereo unspecified),0.62 ± 0.34
9,C[C@@H](c1ncncc1F)[C@](O)(Cn1cncn1)c1ccc(F)cc1F,-0.0277 ± 0.47
10,Cc1cc(N)c2ccccc2[n+]1CCCCCCCCCC[n+]1c(C)cc(N)c2ccccc21,-2.58 ± 0.47
11,O=C1NS(=O)(=O)c2ccccc21,0.156 ± 0.036
12,COC(=O)C(N)CS (stereo unspecified),0.244 ± 0.32
13,CC(=O)CC(c1ccc([N+](=O)[O-])cc1)c1c(O)c2ccccc2oc1=O (stereo unspecified),0.325 ± 0.51
14,CCOc1cc(NC(C)=O)ccc1C(=O)OC,-0.0275 ± 0.23
15,CO[C@H](C(=O)[C@@H](O)[C@@H](C)O)[C@@H]1Cc2cc3cc(O[C@H]4C[C@@H](O[C@@H]5C[C@@H](O)[C@H](O)[C@@H](C)O5)[C@H](O)[C@@H](C)O4)c(C)c(O)c3c(O)c2C(=O)[C@H]1O[C@H]1C[C@@H](O[C@@H]2C[C@@H](O)[C@@H](O[C@@H]3C[C@](C)(O)[C@H](O)[C@@H](C)O3)[C@@H](C)O2)[C@H](O)[C@@H](C)O1,-3.768 ± 0.0062
